Assay results from PubChem BioAssay (NCATS).
Records with an inconclusive call do not appear. A call without a number means that no potency is given here. Calls of active or inactive are those of the source. Calls follow the shape of the dose curve; as a rule, active = well fitted curve in the direction sought with a large enough effect; inconclusive = small, poorly fitted or top-dose-only effect, or another doubt; inactive = no such curve, though single readings can be large; an effect the other way counts as inactive or inconclusive.

Tests used:
[1] = qHTS for Inhibitors of Plasmodium falciparum (DD2) proliferation (AID 504314);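 also: parasite DNA measured by SYBR Green fluorescence after red cell lysis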; details: P. falciparum Dd2 in erythrocytes, SYBR Green growth, 72 h; series mostly up to 1.12 µM
Procedure, shortened: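 Erythrocytes infected with P. falciparum (0.3% parasitemia, 2.5% hematocrit final) were incubated with compounds for 72 h at 37C, 5% CO2. Parasite DNA was detected by SYBR Green I fluorescence after saponin/Triton lysis, normalized to artemisinin (0.29 uM) and DMSO controls.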

[2] = qHTS for Inhibitors of Plasmodium falciparum (GB4) proliferation (AID 504315); also: nearly all actives have a fitted effect of over 50% in size; details: P. falciparum GB4 in erythrocytes, SYBR Green DNA, 72 h; series mostly up to 6.7 µM
Procedure, shortened: (§1)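 Erythrocytes infected with P. falciparum line (0.3% parasitemia, 2.5% hematocrit final) incubated with compounds 72 h at 37 °C, 5% CO2; SYBR Green lysis buffer added, fluorescence read next day. Normalized to 0.29 uM artemisinin and DMSO.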

[3] = qHTS for Inhibitors of Plasmodium falciparum (7G8) proliferation (AID 504316); also: nearly all actives have a fitted effect of over 65% in size; details: P. falciparum 7G8 in erythrocytes, SYBR Green DNA, 72 h; series mostly up to 6.7 µM
Procedure, shortened: as §1

[4] = qHTS for Inhibitors of Plasmodium falciparum (HB3) proliferation (AID 504318); also: nearly all actives have a fitted effect of over 60% in size; details: P. falciparum HB3 in erythrocytes, SYBR Green DNA, 72 h; series mostly up to 7.21 µM
Procedure, shortened: as §1

[5] = qHTS for Inhibitors of Plasmodium falciparum (CP250) proliferation (AID 504320); details: P. falciparum CP250 in erythrocytes, SYBR Green DNA, 72 h; series mostly up to 6.7 µM
Procedure, shortened: as §1

| Compound | Potency [1] | Potency [2] | Potency [3] | Potency [4] | Potency [5] |
| --- | --- | --- | --- | --- | --- |
| COC(=O)C[C@H]1c2ccccc2[C@H]2C(=C[C@@H](C)[C@H]3C(=O)N(O)C(=O)[C@H]32)N1C(=O)OC | inactive | inactive | inactive | inactive | inactive |
| C[C@H]1CC[C@H]2C(=O)N(Cc3ccccc3)C[C@H](O)CN2[C@H]1c1cccc(Br)c1 | inactive | – | – | – | – |
| COC(=O)C1=C(C(=O)OC)[C@@H]2N(Cc3ccccc3)c3ccccc3[C@@]23C[C@@H](C(=O)OC)N(C(=O)CC(C)C)C3=N1 | inactive | – | – | – | – |
| COc1cccc([C@@H]2Oc3ccc(Br)cc3[C@H](O)[C@@H]2O)c1 | inactive | inactive | inactive | inactive | inactive |
| CC#CCN1c2ccccc2[C@]23C[C@@H](C(=O)OC)N(S(=O)(=O)c4ccc([N+](=O)[O-])cc4)C2=NC(C(=O)OC)=C(C(=O)OC)[C@H]13 | inactive | – | – | – | – |
| C[C@@H](c1ccccc1)N1C(=O)[C@@H]2[C@H]3[C@H](O)[C@H](O)CC(=NNC(=O)OCc4ccccc4)[C@@H]3CC[C@H]2C1=O | inactive | inactive | inactive | – | – |
| COC(=O)C1=C(C(=O)OC)[C@@H]2N(C)c3ccc(OC)cc3[C@@]23C[C@@H](C(=O)OC)N(S(=O)(=O)c2ccc(C(F)(F)F)cc2)C3=N1 | inactive | – | – | – | – |
| COC/C=C/C1=CC2=CC(=O)C(C)(OC(=O)c3cnc4ccccc4n3)C(=O)C2=CN1C1CCCC1 (stereo not given) | inactive | inactive | inactive | inactive | inactive |
| CC(C)(C)N1C(=O)[C@@H]2[C@H]3[C@H](O)[C@H](O)CC(=NOCc4ccccc4)[C@H]3CC[C@H]2C1=O | inactive | inactive | inactive | – | – |
